Data on 14 compounds can be found in PubChem BioAssay (NCI).

The structures appear in SMILES notation. The panel holds about 83,000 compounds, 20% with a hit somewhere; the sample as a whole holds those more often.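 In brief: 96-well plates, 48 h treatment, single concentration, percent growth endpoint.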 Values without a mark were called inactive. Calls of active or inactive are those of the source. How the source made its calls: active means growth percent below 10; inactive means the rest.

What all share (assay): NCI-60 one-dose screen, 48 h (100 = growth as untreated, 0 = no growth, -100 = all killed)
The subject of one experiment is T-47D breast. To be noted: 10 µM.
The test system of a further experiment is BT-549 breast. Conditions: 10 µM unless noted.
The test system of another experiment is MDA-MB-435 melanoma. Conditions: 10 µM unless noted.
A further experiment deals with SW-620 colon. Conditions: 10 µM unless noted.
In another experiment the test system is MCF7 breast. To be noted: 10 µM unless noted.
In another experiment the test system is HCT-116 colon. To be noted: 10 µM unless noted.
Another experiment concerns HCC-2998 colon. Conditions: 10 µM unless noted.
A further experiment concerns KM12 colon. To be noted: 10 µM unless noted.

For `COc1cc2nc(SCc3cc(OC)c(OC)c(OC)c3)n(-c3ccccc3OC)c(=O)c2cc1OC`, the growth was 88.6% with T-47D breast; 87.5% with BT-549 breast; 0.0693% (active) with MDA-MB-435 melanoma; 76.4% in the experiment on SW-620 colon; 77% with MCF7 breast; 88% in the experiment on HCT-116 colon. For the same compound, the growth in the experiment on HCC-2998 colon is 94.6%; in the experiment with KM12 colon, 54.1%.
Take `Oc1ccc(Cl)cc1CNc1nc2ccccc2[nH]1`: the growth in the experiment with T-47D breast was 96%; in the experiment with BT-549 breast, 58.4%; in the experiment on MDA-MB-435 melanoma, -67.3% (active); in the experiment on SW-620 colon it was -48.6% (active); in the experiment on MCF7 breast, 18%; with HCT-116 colon, 12.3%. Further, the growth in the experiment with HCC-2998 colon is 59.3%; in the experiment with KM12 colon, 13.2%.
Take `COc1cc(C2C3=C(COC3=O)N(CCO)c3cc4c(cc32)OCO4)cc(OC)c1O` (configuration not stated): the growth in the experiment with T-47D breast was 35.3%; in the experiment with BT-549 breast, 59.9%; in the experiment with MDA-MB-435 melanoma it was -39.6% (active); in the experiment with SW-620 colon it was 14.8%; in the experiment on MCF7 breast, 19.6%; with HCT-116 colon it was 16.7%. The results for the growth with HCC-2998 colon and with KM12 colon were 28.4% and 20.9%, respectively.
In the case of `Cc1ccc2c(c1)c(Sc1ccc(C(=O)NO)cc1)c1n2CN(C)CC1`, the growth in the experiment with T-47D breast was 23.4%; with BT-549 breast, 54.3%; with MDA-MB-435 melanoma, 18.9%; in the experiment on SW-620 colon, 7.66% (active); in the experiment on MCF7 breast it was 16.6%; in the experiment with HCT-116 colon, -11.2% (active). Further, the values for the growth with HCC-2998 colon and in the experiment on KM12 colon were 14.9% and 27.7%, respectively.
For the compound `O=c1nc(NO)[nH]c(=O)n1Cc1ccc(F)cc1`, the growth in the experiment on T-47D breast is 97%; in the experiment with BT-549 breast, 102%; with MDA-MB-435 melanoma it was 103%; in the experiment on SW-620 colon, 101%; in the experiment with MCF7 breast it was 94.3%; in the experiment with HCT-116 colon, 102%. For the same compound, the growth in the experiment on HCC-2998 colon was 114%; in the experiment with KM12 colon it was 109%.
`O=c1[nH]c(-c2ccccn2)nc2sc3c(c12)CCCCCC3`: the growth with T-47D breast is 42.6%; with BT-549 breast it was 62.2%; with MDA-MB-435 melanoma, 46.4%; with SW-620 colon it was 25%; with MCF7 breast, 29.6%; in the experiment with HCT-116 colon, 24.6%. The growth in the experiment with HCC-2998 colon was 53.5%; with KM12 colon it was 33.6%.
As to `O=c1[nH]c(=S)[nH]c(=O)n1Cc1cccc2ccccc12`, the growth with T-47D breast was 99.5%; with BT-549 breast, 107%; with MDA-MB-435 melanoma, 99.7%; with SW-620 colon, 103%; with MCF7 breast it was 80.9%; in the experiment on HCT-116 colon it was 102%. Besides, the growth with HCC-2998 colon was 86.5%; in the experiment on KM12 colon it was 105%.
In the case of `O=C(N/N=C(\CS(=O)(=O)c1ccccc1)c1cc2ccccc2oc1=O)c1ccccc1`, the growth is 101% in the experiment on T-47D breast; 104% in the experiment on BT-549 breast; 103% in the experiment with MDA-MB-435 melanoma; 105% in the experiment with SW-620 colon; 102% in the experiment on MCF7 breast; 112% in the experiment with HCT-116 colon. The growth in the experiment on HCC-2998 colon was 106%; in the experiment with KM12 colon, 108%.
As for `O/N=C/c1cccs1`, the growth is 111% with T-47D breast; 112% in the experiment with BT-549 breast; 99.8% in the experiment on MDA-MB-435 melanoma; 104% in the experiment with SW-620 colon; 99.2% with MCF7 breast; 102% in the experiment on HCT-116 colon. Also, the results for the growth with HCC-2998 colon and in the experiment with KM12 colon were 111% and 110%, respectively.
`COc1ccc(C2CC(c3cc(OC)c(OC)c(OC)c3)=NN2c2ccc(S(N)(=O)=O)cc2)cc1` (configuration not stated): the growth in the experiment with T-47D breast was 55.9%; in the experiment on BT-549 breast it was 83.9%; in the experiment on MDA-MB-435 melanoma it was 66.2%; with SW-620 colon, 67.9%; in the experiment with MCF7 breast, 57%; with HCT-116 colon, 48.2%. Moreover, the growth with HCC-2998 colon was 79.7%; in the experiment with KM12 colon, 63.5%.
With `CC(C)(C)[Si](C)(C)OC1[C@@H](CNC(=O)NC(=O)CCl)O[C@@H](n2cnc3c(N)ncnc32)[C@H]1O[Si](C)(C)C(C)(C)C` (some centres not stated), the growth was 13.5% in the experiment with T-47D breast; -70.6% (active) in the experiment on BT-549 breast; -90% (active) in the experiment on MDA-MB-435 melanoma; -82% (active) with SW-620 colon; -75.5% (active) in the experiment with MCF7 breast; -87.7% (active) with HCT-116 colon. For the same compound, the values for the growth with HCC-2998 colon and in the experiment with KM12 colon were -69.5% (active) and -82.4% (active), respectively.
Take `CN1CCN(CCCn2c3c(sc4ncccc43)c(=O)n3nnc(-c4ccccc4)c23)CC1`: the growth in the experiment on T-47D breast is 113%; with BT-549 breast, 93.5%; with MDA-MB-435 melanoma, 97.9%; in the experiment on SW-620 colon, -44.5% (active); in the experiment on MCF7 breast, -90.6% (active); in the experiment with HCT-116 colon it was -92.6% (active). Also, the growth in the experiment with HCC-2998 colon was 99.2%; with KM12 colon, -32.1% (active).
As for `O=[N+]([O-])c1ccc(O)c2ncccc12`, the growth is 30.4% in the experiment with T-47D breast; 55.2% in the experiment with BT-549 breast; 43.8% in the experiment on MDA-MB-435 melanoma; 32.6% in the experiment on SW-620 colon; 35.2% in the experiment on MCF7 breast; 17.1% with HCT-116 colon. The growth in the experiment on HCC-2998 colon was 51.6%; with KM12 colon, 35.5%.
On to `Cc1nc2cc(Nc3nc(NCCN)nc(Nc4ccc(F)cc4)n3)ccc2n1Cc1ccccc1`, for which the growth in the experiment on T-47D breast is 69.1%; in the experiment with BT-549 breast, 90%; with MDA-MB-435 melanoma, 80.4%; in the experiment with SW-620 colon, 73.9%; in the experiment on MCF7 breast, 68.8%; in the experiment on HCT-116 colon it was 60.3%. Also, the growth with HCC-2998 colon and in the experiment with KM12 colon was 70.6% throughout.
